Our source for the activity change values is PubChem BioAssay AID720551 (National Center for Advancing Translational Sciences (NCATS), 2013).

Screen size: about 340,000 compounds; about 1,300 (0.38%) were called active. This is one part of a sample in which actives are shown more often than they occur. Unmarked numbers belong to inactive results.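 Rule for the calls: active = maximum activity change below -70%; inconclusive = maximum activity change between -70% and -50%; inactive = maximum activity change above -50%.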
% is set by controls: 0 for no effect and ±100 for the full control effect.

Voltage-gated inwardly rectifying potassium channel KCNH2 (Homo sapiens), sequence (Q12809 whole entry, looked up): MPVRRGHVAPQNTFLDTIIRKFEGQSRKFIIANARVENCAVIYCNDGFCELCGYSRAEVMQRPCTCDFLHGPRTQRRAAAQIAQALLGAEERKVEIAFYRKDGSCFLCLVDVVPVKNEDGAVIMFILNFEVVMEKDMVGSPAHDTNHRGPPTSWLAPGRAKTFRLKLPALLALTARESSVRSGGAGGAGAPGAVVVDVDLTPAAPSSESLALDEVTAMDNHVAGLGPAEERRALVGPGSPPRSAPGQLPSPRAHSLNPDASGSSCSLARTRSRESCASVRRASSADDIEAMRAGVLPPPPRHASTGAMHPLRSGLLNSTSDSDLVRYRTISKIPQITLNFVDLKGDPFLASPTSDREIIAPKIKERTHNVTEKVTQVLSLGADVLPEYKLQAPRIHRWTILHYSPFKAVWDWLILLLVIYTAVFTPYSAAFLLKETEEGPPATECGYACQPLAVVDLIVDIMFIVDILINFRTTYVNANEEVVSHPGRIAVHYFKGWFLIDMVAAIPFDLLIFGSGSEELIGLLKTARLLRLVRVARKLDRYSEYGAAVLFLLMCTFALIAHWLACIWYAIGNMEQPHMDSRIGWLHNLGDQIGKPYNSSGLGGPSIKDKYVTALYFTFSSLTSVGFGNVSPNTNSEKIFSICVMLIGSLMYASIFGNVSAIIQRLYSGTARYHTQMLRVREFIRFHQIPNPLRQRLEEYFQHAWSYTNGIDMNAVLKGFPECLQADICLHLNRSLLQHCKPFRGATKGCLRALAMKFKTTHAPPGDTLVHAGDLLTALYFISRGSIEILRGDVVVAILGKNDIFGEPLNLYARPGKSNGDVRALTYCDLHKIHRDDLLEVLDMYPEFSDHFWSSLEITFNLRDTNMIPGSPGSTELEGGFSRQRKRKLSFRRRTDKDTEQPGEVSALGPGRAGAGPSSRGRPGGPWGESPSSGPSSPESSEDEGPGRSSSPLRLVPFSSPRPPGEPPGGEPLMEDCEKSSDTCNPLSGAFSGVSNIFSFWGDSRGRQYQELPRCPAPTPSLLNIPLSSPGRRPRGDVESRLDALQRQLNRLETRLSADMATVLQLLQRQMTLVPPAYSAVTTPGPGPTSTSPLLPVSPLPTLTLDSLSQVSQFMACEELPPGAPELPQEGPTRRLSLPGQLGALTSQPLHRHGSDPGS

This experiment addresses Voltage-gated inwardly rectifying potassium channel KCNH2 (Homo sapiens) (UniProt Q12809). In words: qHTS for Inhibitors of KCHN2 3.1: Wildtype qHTS. Particulars: U2OS, BacMam KCNH2, thallium flux FluxOr; at 1.84 µM; stronger effect = lower value. The method, boiled down:
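U2OS cells transduced with wild-type KCNH2 virus are loaded with FluxOr dye for 45 min, and thallium flux is measured in kinetic reads before and after stimulation buffer. Rate constants are normalized to DMSO controls.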
A general note: qHTS replaces the single test concentration by a dilution series.
Regarding `COc1ccc(-n2nnnc2CNC(=O)c2ccc3ccccc3c2)cc1`, the activity change was -0.166%.
As for `Cc1ccc(S(=O)(=O)/N=C2\C=C(NS(=O)(=O)c3ccc(C)cc3)C(=O)c3ccccc32)cc1`, the figure is 1.35%; as for `O=C(Oc1ccc(-c2nc(-c3ccccn3)no2)cc1)c1ccccc1`, -11.6%; as for `COc1cccc(NC(=O)N2CCC(NC(=O)C(Cc3cccc(C)c3)NC(C)=O)CC2)c1` (stereo unspecified), -205% (active).
Regarding `CC1CN(C(=O)CCC(=O)NC2CCN(Cc3ccccc3)CC2)c2ccccc2O1` (stereo unspecified), the activity change is 16.1%.
As for `C[C@H](CO)N1C[C@H](C)[C@@H](CN(C)S(=O)(=O)c2ccc(F)cc2)OCc2cnnn2CCCC1=O`, the figure is -1.39%.
As for `CCC(c1nnnn1Cc1ccco1)N(CCc1ccccc1)Cc1cc2cccc(C)c2[nH]c1=O` (stereo unspecified), the figure is -261% (active).
As for `c1ccc(CCc2ccccn2)cc1`, the figure is 15.2%.
`C[C@@H]1CN([C@@H](C)CO)C(=O)CCCn2nncc2CO[C@H]1CN(C)C(=O)Nc1ccc(C(F)(F)F)cc1`: the activity change is -21.9%.
As for `CSc1sc(C(=O)NNC(=O)c2ccc(Cl)cc2)c2c1C=CCC2`, the activity change was -2.11%.
Consider `Cc1ccc(S(=O)(=O)NCCN2CCOCC2)cc1C`, for which the activity change was -76.1% (active).
As for `C[C@H](CO)N1C[C@H](C)[C@@H](CN(C)S(=O)(=O)c2ccc(Oc3ccccc3)cc2)OCc2cn(nn2)CCCC1=O`, the activity change is 10.5%.
On to `Cc1cc(C)cc(C(=O)NCC(=O)OCC(=O)N2CCCCC2)c1`, for which the activity change is -9.23%.
For the compound `Cc1ccc(NC(=O)c2ccn(C(=O)Nc3ccccc3)n2)c(C)c1`, the activity change is 5.47%.
The value for `COc1cccc(NC(=O)CN2CCN(CC(=O)Nc3ccccc3Cl)CC2)c1` was 19.7%; that for `COc1cc(C(=O)N2CCN(C/C=C/c3ccccc3)CC2)cc(OC)c1C` was -0.254%; that for `COc1ccc(-c2ccc(CN3C(CC(C)C)C(=O)N(Cc4cn(CC5CCCCC5)nn4)CCS3(=O)=O)cc2)cn1` (stereo unspecified) was 16.3%.
Regarding `CSc1ncc(C(=O)Nc2ccc(C)cc2C)c(C)n1`, the activity change is -213% (active).
The value for `CC1(C)CN(CCc2ccccc2)C(=O)[C@H]1CC(=O)Nc1ccc(Br)cc1` was -7.47%; that for `CC1(C)Cc2cccc(OCC(N)=O)c2O1` was -15.1%.
With `CC1(C)CC(=O)C=C(c2ccccc2CO)C1=O`, the activity change was 2.31%.
As for `CC1(C)CC(=O)C=C(c2ccc(COC(=O)c3cc(F)cc(F)c3)cc2)C1=O`, the figure is -3.02%; as for `Cc1ccc([C@H]2C[C@H](O)[C@@H](n3cc(COC(=O)c4ccccc4)nn3)CN2C(=O)C2CCCCC2)cc1`, -0.947%.
The value for `Cc1cc(C)c2nc(N(CCN(C)C)C(=O)/C=C/c3cccs3)sc2c1` was -136% (active); that for `Cc1cccc(C(=O)NC2CCN(CC(=O)Nc3cccc(Cl)c3)CC2)c1` was 47.4%; that for `Cc1ccc(S(=O)(=O)N(C)C)cc1NC(=O)/C=C/c1cccs1` was -0.908%.
